Compounds with a hit are over-represented: about 5.7% of the library has one in this group of screens.
B2AR arrestin: recruits beta-arrestin to the human beta2-adrenergic receptor; Potency, µM (highest dose often 46.1 µM), for the others: at the top dose activation, hits mostly activators; AID 492947; beta-arrestin recruitment to beta2AR, cell-based reporter; P07550; 330,000 tested, 0.02% active;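 further: 0% = DMSO controls and full agonism = EC100 isoproterenol or metaproterenol; nearly all actives have a fitted effect of over 65% in size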
RORg inh: inhibitors of mouse ROR gamma transcriptional activity | P51450 | Drosophila S2 Gal4-RORgamma UAS-luciferase reporter, 20 h | Potency, µM (series often up to 53.6 µM), for inactives: top-dose activity change, negative = inhibition, most hits filed as inhibitors | 310,000 tested, 5.4% active | AID 2551; further: nearly all actives have a fitted effect of over 60% in size
Target sequence (P51450 whole entry, looked up, the tested form may be a part): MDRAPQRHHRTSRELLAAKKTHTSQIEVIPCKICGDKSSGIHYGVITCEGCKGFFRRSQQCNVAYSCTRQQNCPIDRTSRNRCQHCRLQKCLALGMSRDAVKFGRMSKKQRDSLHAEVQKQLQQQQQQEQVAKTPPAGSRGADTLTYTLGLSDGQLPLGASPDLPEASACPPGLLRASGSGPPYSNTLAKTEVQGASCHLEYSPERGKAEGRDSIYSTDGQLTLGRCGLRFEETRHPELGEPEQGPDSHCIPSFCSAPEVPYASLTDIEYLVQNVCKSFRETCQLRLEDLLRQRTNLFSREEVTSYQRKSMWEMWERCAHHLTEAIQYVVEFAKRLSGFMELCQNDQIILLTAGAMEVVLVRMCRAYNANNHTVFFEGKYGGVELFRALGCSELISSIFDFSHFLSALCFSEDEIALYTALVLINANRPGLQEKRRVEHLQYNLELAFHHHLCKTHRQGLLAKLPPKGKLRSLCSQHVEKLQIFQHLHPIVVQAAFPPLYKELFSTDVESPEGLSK
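Luciferase reporter read in Schneider cells carrying Gal4-RORγ (mouse) and UAS-Photinus luciferase; cells given compound 1 h before 700 uM copper sulfate induction, then incubated 20 h at ambient temperature.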
VP16 counter: Gal4-VP16 reporter inhibition counter-screen | Drosophila S2 Gal4-VP16 UAS-luciferase, luminescence, 20 h | Potency, µM (titrated, usually from 53.6 µM), for the others: at the top dose activity, negative = inhibition, usual class: inhibitors | 310,000 tested, 3.5% active | AID 2546;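 further: Gal4-VP16 expression switched on by copper sulfate through the metallothionein promoter; nearly all actives have a fitted effect of over 50% in size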
NPSR antagonist: neuropeptide S receptor (human) antagonism, cAMP | Q6W5P4 | CHO-NPSR cells, cAMP TR-FRET, antagonist mode | Potency, µM (top dose mostly 38.3 µM), for the others: top-dose activity change, negative = inhibition, hits mostly inhibitors | 220,000 tested, 1% active; further: nearly all actives have a fitted effect of over 50% in size
* = called active by the depositor; ? = inconclusive; . = not tested or not shown; [ ] = remark or other dose. The call rests on the fitted dose curve; in most records, active means well fitted curve in the direction sought with a large enough effect; inconclusive means small, poorly fitted or top-dose-only effect, or another doubt; inactive means no such curve, though single readings can be large; an effect the other way counts as inactive or inconclusive. Unless noted, on the % scale 0 is the no-effect control and ±100 the full control effect; potency means the concentration at half of the fitted maximal effect.

SMILES	B2AR arrestin	RORg inh	VP16 counter	NPSR antagonist
CCN(Cc1ccccc1)C(=O)CCS(=O)(=O)c1cc2c(cc1Cl)NC(=O)CO2	-0.2%	-12.9%	-3.5%	.
C/C(Cn1nnc([N+](=O)[O-])n1)=N\NC(=O)c1ccccc1	0.0%	10µM*	?	20.9%[46.1 µM]
Cc1ccc(NC(=O)c2ccc(=O)[nH]n2)cc1S(=O)(=O)Nc1ccccc1Cl	0.4%	.	.	.
COc1cc(/C=N\NC(=O)CC#N)ccc1OC/C=C/c1ccccc1	-0.1%	-128.3%	?	.
CSc1ccc(NC(=O)Nc2cccn(Cc3ccccc3F)c2=O)cc1	-0.1%	2.4%	-9.0%	-1.0%
COCCCN1CN(S(=O)(=O)c2ccc(C)cc2C)c2nc3ccccc3nc21	-0.2%	19.8%	-2.1%	.
COc1ccc2cc(C(=O)N/N=C/c3sc4ccccc4c3O)ccc2c1	-1.2%	3.55µM*	?	-8.6%
O=C(Nc1nnc(C2=COCCO2)o1)c1ccc(Cl)cc1	-0.1%	0.631µM*	-88.0%	7.0%
Cc1ccc(O)c(N=Cc2cc(Cc3ccccc3)cc([N+](=O)[O-])c2O)c1	0.1%	12.6µM*	-17.3%[10 µM]	-17.4%
Cc1nnc(NC(=O)c2cc3ccccc3o2)s1	-0.2%	?	3.5%	.
CC(=O)c1ccc(NC(=O)C(C)OC(=O)/C=C/c2ccco2)cc1 (stereo not drawn)	-0.5%	.	.	.
COc1ccc(NC(=O)CN2C(=O)NC3(CCCc4ccccc43)C2=O)c(OC)c1 (stereo not drawn)	-0.7%	.	.	.
COc1ccc(/C=N/NC(=O)c2[nH]c3ccc(Br)cc3c2-c2ccccc2)c(C(=O)O)c1OC	0.1%	-10.5%	-15.1%	5.7%
CCn1c(COc2cccc(C)c2)nc2ccccc21	5.3%	10µM*	?	-11.0%[46.1 µM]
Cc1ccc(C(=O)N/N=C/c2cccc(OC(=O)/C=C/c3ccco3)c2)cn1	-0.1%	-26.2%	19.7%	3.2%
Cc1ccnc(NC(=O)C2CC(=O)N(c3ccc4c(c3)OCCO4)C2)c1 (stereo not drawn)	0.0%	7.94µM*	?	.
CCCCCC(=O)NNC(=S)NC(=O)c1ccccc1[N+](=O)[O-]	-0.3%	?	-10.8%	-7.0%
Cc1ccc(-c2csc3ncnc(SCC(=O)Nc4nnc(C)s4)c23)cc1	-1.0%	-44.3%	-6.3%	-16.5%[46.1 µM]
O=C(/C=C\Nc1cccc(F)c1)c1ccc2c(c1)OCO2	0.0%	?	10µM*	-2.2%[46.1 µM]
CCN(CC)c1ccc(C=Nc2cccc(S(=O)(=O)N3CCOCC3)c2)c(O)c1	-0.6%	.	.	.
CC(=O)/C=C1\N(C)c2ccc(C)cc2C1(C)C	0.3%	-22.5%	?	13.0%
CCOC(=O)c1csc(NC(=O)c2cc3ccccc3o2)n1	-0.8%	3.16µM*	?	-5.2%
CCOc1ccc(C(C)NC(=S)NC2CCCCC2)cc1OCC (stereo not drawn)	4.4%	7.08µM*	14.1µM*	-13.6%
Cc1ccccc1NC(=S)NCc1ccccc1	-0.9%	3.98µM*	11.2µM*	1.4%
C/C(=N\NC(=S)NCCc1ccccc1)c1ccc(C#N)cc1	-0.3%	3.98µM*	8.91µM*	-18.3%[46.1 µM]
SMILES	B2AR arrestin	RORg inh	VP16 counter	NPSR antagonist
COc1ccc(-c2nc3ccccc3n2Cc2ccccc2)cc1	-0.2%	3.98µM*	?	?
CCOC(=O)C1=C(COC(=O)Cc2ccc(Cl)cc2)NC(=O)NC1C (stereo not drawn)	0.2%	.	.	.
CC(C)c1ccc(/C=C/C(=O)Nc2nncs2)cc1	-2.9%	12.6µM*	-29.8%	7.8%
CCOc1ccc(C(=O)NC(=S)Nc2ccc(N3CCC(C)CC3)cc2)cc1[N+](=O)[O-]	-1.0%	0.398µM*	?	-7.5%
COC(=O)C(=O)C/C(=N/Nc1ncnc2ccccc12)c1ccc(Cl)cc1	0.1%	11.2µM*	?	.
COc1ccccc1NC(=O)Cc1csc(NC(=S)Nc2ccccc2)n1	-0.7%	1.12µM*	3.16µM*	-27.7%[46.1 µM]
C[C@H](NC(=O)c1nc[nH]c1C(=O)NCC(=O)OCc1ccccc1)C(=O)OC(C)(C)C	1.7%	-87.8%	?	.
C[C@H](NC(=O)c1nc[nH]c1C(=O)N[C@@H](Cc1ccccc1)C(=O)OC(C)(C)C)C(=O)OC(C)(C)C	-0.4%	11.2µM*	?	-48.4%
COc1cccc(C2=NNC(=NCc3ccccc3)SC2)c1	-1.0%	8.91µM*	5.4%	-34.9%
Cc1cc(NC(=O)CSc2nc(CCC3CCCC3)nc3ccccc23)no1	-0.1%	7.7%	-9.4%[0.365 µM]	-17.5%[46.1 µM]
O=C(Nc1nccs1)c1cc(Cl)ccc1[N+](=O)[O-]	-0.5%	12.6µM*	?	-0.5%[46.1 µM]
COc1ccccc1NC(=S)N(Cc1cccnc1)Cc1ccco1	0.1%	?	0.2%	-15.4%
COCCNC(=S)N=Nc1c(O)[nH]c2ccc([N+](=O)[O-])cc12	-1.0%	0.562µM*	-18.3%	-12.2%
CC1=NN(C(N)=S)C(=O)C1N=Nc1ccccc1 (stereo not drawn)	1.41µM*	0.199µM*	0.891µM*	-24.3%
O=C(N/N=C/c1sc2ccccc2c1O)c1ccccc1	0.2%	1.78µM*	1.58µM*	-48.0%
CCCCCOC(=O)Nc1nc(=O)n(C2O[C@H](C)[C@@H](O)[C@@H]2O)cc1F (stereo partly drawn)	.	-11.7%[10 µM]	-4.2%	.
O=C1C=C(NC2=CC3OC(c4ccccc4)OCC3OC2=O)CCC1 (stereo not drawn)	0.0%	10µM*	10µM*	-46.5%
[N-]=[N+]=Nc1ccc(C(=O)CSC[C@H](NC(=O)CC[C@H](N)C(=O)O)C(=O)NCC(=O)O)cc1	.	.	.	5.9%[46.1 µM]
CCN(CC)Cc1c(C(=O)N/N=C/c2cccs2)nnn1-c1nonc1N	-0.3%	?	-10.4%	.
CC(C)(C)OC(=O)NCCc1nnc(S(=O)(=O)Cc2ccc(Cl)cc2Cl)o1	-0.2%	?	7.08µM*	?
CCCCn1c(N)c(N(CC(C)C)C(=O)c2ccc(N3C(=O)CCC3=O)cc2)c(=O)[nH]c1=O	0.2%	.	.	.
O=P(c1ccccc1)(c1ccccc1)c1nc(-c2ccc(Cl)cc2)oc1N1CCOCC1	-0.3%	?	-20.0%	10µM*
Cc1ccc(CSCC(=O)N(C)CC(=O)Nc2c(Cl)cccc2Cl)cc1	0.0%	.	.	.
CCCCC(=O)O[C@@]1(C(=O)CO)C(C)CC2C3CCC4=CC(=O)C=C[C@@]4(C)[C@]3(F)C(O)C[C@]21C (stereo partly drawn)	.	-35.5%	-4.9%	.
Cc1nn(-c2cc(C)c3ccccc3n2)c2c1CCC2	-0.1%	2.24µM*	?	6.7%[46.1 µM]
SMILES	B2AR arrestin	RORg inh	VP16 counter	NPSR antagonist
Cc1ccc(C)c(NC(=S)NCc2cccs2)c1	-0.8%	3.98µM*	11.2µM*	7.4%
C/C(=N/OCO/N=C(/C)c1ccc(F)cc1)c1ccc(F)cc1	-0.4%	11.6%	-17.0%	-4.2%
O=C(CCN1Cc2ccccc2C1)c1ccc2c(c1)OCCO2	0.0%	12.6µM*	15.8µM*	?
O=C(Nc1nnc(-c2ccc3c(c2)CCCC3)o1)C1COc2ccccc2O1 (stereo not drawn)	-0.3%	3.55µM*	7.94µM*	-14.6%[46.1 µM]
CCNCc1nc2cc(OC)c(OC)cc2c(=O)[nH]1	0.1%	-12.1%	3.5%	-3.0%[46.1 µM]
COc1cc(NC(C)CCCN)c2ncccc2c1 (stereo not drawn)	-0.1%	-25.9%	2.3%	.
Cc1ccc(NC(N)=S)cc1C	0.0%	?	?	24.2%
N#Cc1cccc(NC(=O)N2CC[C@@]3(CCCN(C(=O)c4cnccn4)C3)C2)c1	.	0.8%	8.3%	.
CO[C@@H]1COC(=O)[C@@H](CCSC)NC(=O)C/C=C\[C@@H](C)COC(=O)CCC[C@H]1C	.	-14.7%[10 µM]	-5.9%[10 µM]	.

Bioassay records deposited in PubChem BioAssay by National Center for Advancing Translational Sciences (NCATS).
